Shown are actives, neighbours in structure and some others; about 7.3% of the full set was active somewhere.
ELG1 genotoxic: genotoxicity induction in ELG1-luciferase HEK293T cells. HEK293T ELG1-luciferase reporter, luminescence, 16 h. Potency, µM (top dose mostly 46 µM), usual class: activators. actives 1.3% (n = 330,000). AID 504466; also: nearly all actives have a fitted effect of over 60% in size
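HEK293T cells expressing luciferase-tagged ELG1 were exposed to compound or DMSO vehicle for 16 hr at 37 °C and 5% CO2. Luciferase activity was then measured with ONE-Glo after 30 min at room temperature.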
SMN2 splice up: SMN2 splice variant enhancement; AID 1458; actives 2.8% (n = 210,000); Potency, µM (top dose mostly 46.1 µM), usual class: activators; HEK293 SMN2-luciferase splicing reporter, luminescence, 30-36 h; also: nearly all actives have a fitted effect of over 55% in size
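HEK293 cells carry an SMN2 […]–luciferase reporter in which exon 7 inclusion puts luciferase in frame. Cells were plated 10-12 h before compound addition, then incubated 30-36 h at 37C. ONE-Glo luminescence was read; sodium butyrate at 4.5 mM final served as control.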
KinaseGlo FLuc: Kinase-Glo luciferase inhibition (counter-screen); Q27757; Kinase-Glo luciferase, ATP luminescence, 8 min; Potency, µM (series often up to 38.3 µM), actives largely listed as inhibitors; actives 0.28% (n = 200,000); also: nearly all actives have a fitted effect of over 60% in size
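Light output from Kinase-Glo luciferase with luciferin and 10 uM ATP in 50 mM imidazole pH 7.2, KCl, MgCl2, Tween 20, BSA; compound pin-delivered, 8-min ambient incubation, then luminescence read.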
Rab9 prom act: activators of Rab9 promoter | actives 2.8% (n = 320,000) | AID 485297 | Potency, µM (series often up to 9.22 µM), hits mostly activators | Huh7 Rab9 promoter-luciferase reporter, luminescence, 24 h; also: nearly all actives have a fitted effect of over 60% in size
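Cell-based reporter: Huh7 stable for Rab9 promoter-driven luciferase, plated in reduced-serum medium with 10% FBS at 1500 cells/well, compound-treated 24 h at 37 °C, luminescence read after 10 min reagent.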
NPC1 prom act: activates the NPC1 promoter. Huh7 NPC1 promoter luciferase reporter, 24 h. Potency, µM (titrated, usually from 9.22 µM), usual class: activators. actives 2.4% (n = 320,000). AID 485313; also: nearly all actives have a fitted effect of over 60% in size
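Huh7 reporter cells (NPC1 promoter driving luciferase) are dosed with compound for 24 h at 37 °C, 5% CO2; luciferase detection reagent is then added and luminescence measured after 10 min at ambient temperature.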
FLuc modulator: firefly luciferase modulation, counter-screen for miR-21 project. P08659. purified FLuc, Km substrates, luminescence inhibition. Potency, µM (doses to about 57.5 µM), actives largely listed as inhibitors. actives 6.9% (n = 360,000). AID 588342; also: nearly all actives have a fitted effect of over 55% in size
Target sequence (P08659 whole entry, looked up): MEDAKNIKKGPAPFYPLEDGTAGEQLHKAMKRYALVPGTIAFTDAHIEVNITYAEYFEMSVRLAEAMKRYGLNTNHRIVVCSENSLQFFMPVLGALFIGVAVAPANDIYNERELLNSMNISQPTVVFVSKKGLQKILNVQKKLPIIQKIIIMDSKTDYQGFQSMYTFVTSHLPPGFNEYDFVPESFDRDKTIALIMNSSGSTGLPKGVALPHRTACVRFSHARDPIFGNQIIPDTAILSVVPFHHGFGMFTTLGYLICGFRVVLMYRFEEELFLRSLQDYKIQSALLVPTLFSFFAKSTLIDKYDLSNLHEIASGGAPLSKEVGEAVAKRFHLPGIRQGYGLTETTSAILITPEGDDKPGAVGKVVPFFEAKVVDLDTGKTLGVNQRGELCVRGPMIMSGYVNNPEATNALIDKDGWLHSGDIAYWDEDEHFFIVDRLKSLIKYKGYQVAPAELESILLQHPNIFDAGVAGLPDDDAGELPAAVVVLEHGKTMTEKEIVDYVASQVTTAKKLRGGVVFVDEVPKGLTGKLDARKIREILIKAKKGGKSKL
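Purified P. pyralis luciferase, 10 nM final, with Km-level 10 uM D-luciferin and 10 uM ATP in 50 mM Tris acetate pH 7.5, 10 mM Mg acetate, 0.01% Tween-20, 0.05% BSA; 6-point qHTS titration about 60 µM downward; luminescence read.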
Each line names hits and unclear results; the compound was inactive in the other large screens. Calls follow the shape of the dose curve; as a rule, active = well fitted curve in the direction sought with a large enough effect; inconclusive = small, poorly fitted or top-dose-only effect, or another doubt; inactive = no such curve, though single readings can be large; an effect the other way counts as inactive or inconclusive.

Cc1cccc(N2CCN(C(=O)c3sc4nc5n(c(=O)c4c3C)CCC5)CC2C)c1 (stereo not drawn)	none (no result: ELG1 genotoxic, SMN2 splice up, KinaseGlo FLuc, Rab9 prom act, NPC1 prom act)
CN1/C(=C/C(=O)C2CCC2)Sc2ccccc21	ELG1 genotoxic inconclusive, SMN2 splice up inconclusive, KinaseGlo FLuc inconclusive, Rab9 prom act inconclusive, NPC1 prom act inconclusive, FLuc modulator 17µM
Cc1cc(Cc2cc(C)c(N)cc2N)c(N)cc1N	none (no result: ELG1 genotoxic, Rab9 prom act, NPC1 prom act, FLuc modulator)
Cc1nc(NCCOc2ccccc2)sc1C(=O)Nc1ccccc1	Rab9 prom act inconclusive, NPC1 prom act 2.8µM, FLuc modulator inconclusive (no result: SMN2 splice up, KinaseGlo FLuc)
Cc1cccc(/C=C/C(=O)c2ccc(N3CCOCC3)cc2)c1	FLuc modulator 21µM
COc1ccc(C2CC(c3ccc(Cl)cc3)=NN2c2ccc(S(N)(=O)=O)cc2)cc1 (stereo not drawn)	none (no result: SMN2 splice up, KinaseGlo FLuc, Rab9 prom act, NPC1 prom act, FLuc modulator)
CCN(CC)c1nn2c(=O)c(C(=O)NCc3cccc(OC)c3OC)cnc2s1	none (no result: ELG1 genotoxic, SMN2 splice up, KinaseGlo FLuc, Rab9 prom act, NPC1 prom act)
O=C(Nc1nnc(-c2ccc(F)cc2)o1)c1ccco1	FLuc modulator 17µM (no result: SMN2 splice up, KinaseGlo FLuc)
O=C(O)c1ccc(CSc2nc3ccccc3[nH]2)cc1	FLuc modulator 17µM (no result: SMN2 splice up, KinaseGlo FLuc)
Cc1ccc(NC(=O)CN2C(=O)COc3ccc(S(=O)(=O)N4CCCCCC4)cc32)cc1Cl	none (no result: ELG1 genotoxic, SMN2 splice up, KinaseGlo FLuc, Rab9 prom act, NPC1 prom act)
CC(=O)Nc1nc(-c2ccc3c(c2)OCO3)cs1	Rab9 prom act 2.24µM, NPC1 prom act 3.55µM, FLuc modulator 9.53µM (no result: SMN2 splice up, KinaseGlo FLuc)
COc1ccc(C)cc1NC(=O)n1ncc2c(C)cccc21	FLuc modulator 7.57µM (no result: SMN2 splice up, KinaseGlo FLuc)
Cc1cccc(N(C)S(=O)(=O)c2nnc(NC(=O)C(C)(C)C)s2)c1	none (no result: ELG1 genotoxic, SMN2 splice up, KinaseGlo FLuc, Rab9 prom act, NPC1 prom act)
COc1ccccc1CNC(=O)Cn1c(=O)oc2cc(S(=O)(=O)NCc3ccccc3)ccc21	none (no result: ELG1 genotoxic, SMN2 splice up, KinaseGlo FLuc, Rab9 prom act, NPC1 prom act)
COc1cccc(C(=O)Nc2nc(-c3ccc4c(c3)OCO4)cs2)c1	FLuc modulator 16.9µM
CCN(CCCNC(=O)c1cc2cc3ccc(OC)cc3nc2s1)c1ccccc1	none (no result: ELG1 genotoxic, KinaseGlo FLuc)
CSC1=N/C(=C\c2ccc(F)cc2)C(=O)S1	none
C[C@@](O)(CNS(=O)(=O)c1ccccc1)c1ccccc1	none (no result: ELG1 genotoxic, Rab9 prom act, NPC1 prom act, FLuc modulator)
Cc1ccc(OC(C)C(=O)Nc2cc(C)on2)cc1 (stereo not drawn)	FLuc modulator 19µM (no result: SMN2 splice up, KinaseGlo FLuc)
Brc1ccccc1-c1nc(-c2ccccc2)no1	ELG1 genotoxic inconclusive, SMN2 splice up 4µM, Rab9 prom act 3.5µM, FLuc modulator 0.95µM
O=C(Nc1ccc(-c2noc(CCc3ccccc3)n2)cc1)c1ccco1	ELG1 genotoxic inconclusive, SMN2 splice up 2.8µM, Rab9 prom act 1.1µM, NPC1 prom act 1.3µM, FLuc modulator 4.3µM
CC1CC(C)CN(CC(=O)Nc2ccc3c(c2)OCCO3)C1 (stereo not drawn)	ELG1 genotoxic inconclusive, Rab9 prom act inconclusive, NPC1 prom act inconclusive, FLuc modulator 15µM
CCCc1ccc2oc(C(=O)N3CCC[C@H]3CO)c(C)c2c1	ELG1 genotoxic inconclusive, Rab9 prom act 3.2µM, NPC1 prom act 6.3µM, FLuc modulator 11µM (no result: SMN2 splice up, KinaseGlo FLuc)
C#Cc1cccc(Nc2ncnc3cc(OC)c(OC)cc23)c1	none (no result: ELG1 genotoxic, KinaseGlo FLuc, Rab9 prom act, NPC1 prom act, FLuc modulator)
O=C(Nc1cccc(-c2cn3cccnc3n2)c1)c1cccs1	FLuc modulator inconclusive
CCCn1c(SC2C(=O)CC(C)(C)CC2=O)nc2c1c(=O)n(C)c(=O)n2C	none
O=C1CCC(=O)N1CCCCCc1nc(-c2ccccc2)no1	ELG1 genotoxic 21µM, Rab9 prom act inconclusive, FLuc modulator inconclusive
COc1ccc(NC(=O)n2ncc3c(C)cccc32)cc1	ELG1 genotoxic inconclusive, Rab9 prom act 0.1µM, NPC1 prom act 0.0891µM, FLuc modulator 3.01µM (no result: SMN2 splice up, KinaseGlo FLuc)
COC(=O)CSc1ncc(S(=O)(=O)c2ccccc2)c(=O)[nH]1	none (no result: SMN2 splice up, KinaseGlo FLuc)
CCCn1c(-c2ccc(OC)cc2)nc2ccccc21	FLuc modulator inconclusive
COc1ccc(S(=O)(=O)N2CCCC(C(=O)Nc3ccc(OC)c(OC)c3)C2)cc1 (stereo not drawn)	none
CCCCn1c(SCC(=O)Nc2cc(C)on2)nc2cc(S(N)(=O)=O)ccc21	none (no result: SMN2 splice up, KinaseGlo FLuc)
O=C(O)c1ccc2c(c1)C(=O)N([C@H](Cc1ccc(Cl)cc1)C(=O)O)C2=O	none (no result: ELG1 genotoxic, SMN2 splice up, KinaseGlo FLuc)
CCSc1nsc(NC(=O)Nc2ccccc2F)n1	Rab9 prom act 1.6µM, NPC1 prom act 2.8µM, FLuc modulator 11µM (no result: SMN2 splice up, KinaseGlo FLuc)
COc1ccc(C(=O)c2ccc(OC)c(N)c2)cc1N	ELG1 genotoxic 18µM, FLuc modulator inconclusive
